According to PubChem BioAssay (NCATS):
Inconclusive results are not listed. Where a call stands in place of a potency, no number is given. Activity calls are given as the source filed them. Unless noted, calls follow the shape of the dose curve; as a rule, active = well fitted curve in the direction sought with a large enough effect; inconclusive = small, poorly fitted or top-dose-only effect, or another doubt; inactive = no such curve, though single readings can be large; an effect the other way counts as inactive or inconclusive.

Columns and labels:
[1] = biological target: D(1A) dopamine receptor (Homo sapiens) (UniProt P21728); test: HTS Assay for Allosteric Agonists of the Human D1 Dopamine Receptor: Primary Screen for Agonists (AID 488981)
D(1A) dopamine receptor (Homo sapiens), sequence (P21728 whole entry, looked up): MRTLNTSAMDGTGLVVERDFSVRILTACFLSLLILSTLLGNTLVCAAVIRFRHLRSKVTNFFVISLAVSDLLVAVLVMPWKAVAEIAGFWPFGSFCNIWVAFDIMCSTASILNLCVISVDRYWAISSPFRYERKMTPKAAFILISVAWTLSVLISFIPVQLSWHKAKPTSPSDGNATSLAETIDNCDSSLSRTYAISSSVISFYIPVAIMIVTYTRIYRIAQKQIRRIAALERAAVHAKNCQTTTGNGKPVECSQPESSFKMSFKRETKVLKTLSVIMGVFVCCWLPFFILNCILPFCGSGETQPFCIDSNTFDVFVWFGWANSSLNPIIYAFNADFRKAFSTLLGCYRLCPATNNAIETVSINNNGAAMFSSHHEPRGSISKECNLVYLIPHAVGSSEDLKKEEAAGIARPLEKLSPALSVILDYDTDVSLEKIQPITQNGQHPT
In short: (§1)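 Calcium flux in an inducible, force-coupled HEK293 Trex D1 line (overnight at 30 C): agonist mode is the 180 s kinetic read after compound; potentiator mode is the following 180 s read after dopamine at EC20.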

[2] = biological target: D(1A) dopamine receptor (Homo sapiens) (UniProt P21728); test: HTS Assay for Allosteric Agonists of the Human D1 Dopamine Receptor: Primary Screen for Potentiators (AID 488982); also: potency is read from the fitted curve at half-maximal effect
In short: as §1

[3] = biological target: D(1A) dopamine receptor (Homo sapiens) (UniProt P21728); test: HTS Assay for Allosteric Agonists of the Human D1 Dopamine Receptor: Primary Screen for Antagonists (AID 488983);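 also: calcium flux response to an EC80 dopamine challenge measured with no-wash dye; nearly all actives have a fitted effect of over 65% in size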; also: potency is read from the fitted curve at half-maximal effect
In short: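 Tetracycline-induced HEK293 T-REx D1 line, force-coupled to calcium flux, read with no-wash calcium dye. Compound added after 10 s baseline, read 180 s for agonism, then EC80 dopamine added and read a further 180 s.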

[4] = Nrf2 qHTS screen for inhibitors: Validation (AID 493153; active = well fitted inhibition curve with a large enough effect in the main read-out, with a control signal flat, not every such curve was filed as active); conditions: Potency: luciferase luminescence; viability change: measured here: cytotoxicity max response
In short: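 A549 cells carrying ARE-firefly luciferase reporter, 5000 cells/well in 5% FBS OPTI-MEM, treated with compound over a concentration series for 18-24 h at 37 C. Luciferase luminescence gave Nrf2 activity; CellTiter-Fluor fluorescence gave viability.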

[5] = qHTS for Inhibitors of Cell Surface uPA Generation: Validation Assay (AID 493164)
In short: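 RAW 264.7 cells (4000/well) were plated overnight, then exposed for 18 h at 37 C, 5% CO2 to compounds in a 7-point 1:5 titration (2.45 nM–38.3 uM final). Intracellular ATP was read by ATP-Lite luminescence.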

[6] = biological target: Peptidyl-prolyl cis-trans isomerase NIMA-interacting 1 (Homo sapiens) (UniProt Q13526); test: qHTS Validation Assay to Find Inhibitors of Pin1 (AID 504536; active = well fitted inhibition curve with a large enough effect in the polarisation, with a control signal flat, not every such curve was filed as active; the % refers to the polarisation)
Peptidyl-prolyl cis-trans isomerase NIMA-interacting 1 (Homo sapiens), sequence (Q13526 whole entry, looked up): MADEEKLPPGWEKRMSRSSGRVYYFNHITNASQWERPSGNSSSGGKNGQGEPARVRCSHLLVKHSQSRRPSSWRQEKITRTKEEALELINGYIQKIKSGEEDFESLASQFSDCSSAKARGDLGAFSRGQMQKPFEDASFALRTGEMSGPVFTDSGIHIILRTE
In short: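 Fluorescence polarization competition: compounds (titration) displace HiFluor-488-labeled Pin1-1b peptide from Pin1 (0.3 uM final) in pH 7.5 HEPES buffer with DTT, 10 min at room temperature; %Activity normalized to no-enzyme wells, curves fitted.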

[7] = biological target: Phosphoglycerate kinase, glycosomal (Trypanosoma brucei brucei) (UniProt P07378); test: qHTS Validation Assay to Find Inhibitors of Phosphoglycerate Kinase (AID 504547)
Phosphoglycerate kinase, glycosomal (Trypanosoma brucei brucei), sequence (P07378 whole entry, looked up): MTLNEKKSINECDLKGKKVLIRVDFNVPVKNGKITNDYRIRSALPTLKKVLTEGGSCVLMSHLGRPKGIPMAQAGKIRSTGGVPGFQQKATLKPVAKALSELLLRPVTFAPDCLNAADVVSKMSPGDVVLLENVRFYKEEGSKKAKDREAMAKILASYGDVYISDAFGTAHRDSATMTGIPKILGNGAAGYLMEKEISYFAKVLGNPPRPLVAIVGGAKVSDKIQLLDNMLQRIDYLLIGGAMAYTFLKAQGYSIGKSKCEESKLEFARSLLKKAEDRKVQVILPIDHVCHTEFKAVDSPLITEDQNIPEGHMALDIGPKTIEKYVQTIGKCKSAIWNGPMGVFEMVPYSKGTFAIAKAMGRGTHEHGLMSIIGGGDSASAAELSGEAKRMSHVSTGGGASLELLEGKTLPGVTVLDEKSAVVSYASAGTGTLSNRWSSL
In short: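 Inhibition of the enzyme is judged by a Kinase-Glo Plus luminescent signal following a one-hour incubation at room temperature. Because 1,3-BPG is unstable, it is made in situ by GAPDH at 100nM final; no-PGK wells define the baseline.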

[8] = biological target: phosphoglycerate mutase (Leishmania major) (UniProt Q4Q090); test: qHTS Validation Assay to Find Inhibitors of Phosphoglycerate Mutase (AID 504548); conditions: Potency: inhibition qHTS;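 also: end-point luminescence from Kinase-GloPlus after the PGAM reaction; series mostly up to about 58 µM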
phosphoglycerate mutase (Leishmania major), sequence (Q4Q090 1-553): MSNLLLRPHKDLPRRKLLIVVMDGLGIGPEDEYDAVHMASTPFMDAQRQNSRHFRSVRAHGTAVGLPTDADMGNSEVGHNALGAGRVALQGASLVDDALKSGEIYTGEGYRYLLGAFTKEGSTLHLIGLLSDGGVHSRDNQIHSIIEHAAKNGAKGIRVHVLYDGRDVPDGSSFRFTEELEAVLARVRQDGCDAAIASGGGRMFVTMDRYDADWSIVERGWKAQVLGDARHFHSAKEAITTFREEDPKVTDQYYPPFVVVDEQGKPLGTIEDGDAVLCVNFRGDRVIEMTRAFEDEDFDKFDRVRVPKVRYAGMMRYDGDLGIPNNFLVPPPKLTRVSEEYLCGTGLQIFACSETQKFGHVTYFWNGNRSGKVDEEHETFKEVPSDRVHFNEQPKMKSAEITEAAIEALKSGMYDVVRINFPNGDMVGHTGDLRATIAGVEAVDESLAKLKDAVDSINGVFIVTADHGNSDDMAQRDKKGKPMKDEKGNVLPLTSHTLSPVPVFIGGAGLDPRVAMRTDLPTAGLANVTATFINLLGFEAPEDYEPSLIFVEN
In short: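 L. major PGAM (1.25nM final) was added to substrate buffer and pinned compound, incubated 45 minutes at room temperature, then Kinase-GloPlus added; luminescence read after 10 minutes. Buffer: 100 mM TEA pH 7.6, 5 mM MgCl2, 0.01% Tween-20.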

[9] = biological target: Ubiquitin carboxyl-terminal hydrolase 1 (Homo sapiens) (UniProt O94782); test: Inhibitors of USP1/UAF1: Pilot qHTS (AID 504865);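 also: rhodamine fluorescence freed from ubiquitin-rhodamine substrate followed over time; top concentration of the series differs between compounds; nearly all actives have a fitted effect of over 35% in size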
Ubiquitin carboxyl-terminal hydrolase 1 (Homo sapiens), sequence (O94782 whole entry, looked up): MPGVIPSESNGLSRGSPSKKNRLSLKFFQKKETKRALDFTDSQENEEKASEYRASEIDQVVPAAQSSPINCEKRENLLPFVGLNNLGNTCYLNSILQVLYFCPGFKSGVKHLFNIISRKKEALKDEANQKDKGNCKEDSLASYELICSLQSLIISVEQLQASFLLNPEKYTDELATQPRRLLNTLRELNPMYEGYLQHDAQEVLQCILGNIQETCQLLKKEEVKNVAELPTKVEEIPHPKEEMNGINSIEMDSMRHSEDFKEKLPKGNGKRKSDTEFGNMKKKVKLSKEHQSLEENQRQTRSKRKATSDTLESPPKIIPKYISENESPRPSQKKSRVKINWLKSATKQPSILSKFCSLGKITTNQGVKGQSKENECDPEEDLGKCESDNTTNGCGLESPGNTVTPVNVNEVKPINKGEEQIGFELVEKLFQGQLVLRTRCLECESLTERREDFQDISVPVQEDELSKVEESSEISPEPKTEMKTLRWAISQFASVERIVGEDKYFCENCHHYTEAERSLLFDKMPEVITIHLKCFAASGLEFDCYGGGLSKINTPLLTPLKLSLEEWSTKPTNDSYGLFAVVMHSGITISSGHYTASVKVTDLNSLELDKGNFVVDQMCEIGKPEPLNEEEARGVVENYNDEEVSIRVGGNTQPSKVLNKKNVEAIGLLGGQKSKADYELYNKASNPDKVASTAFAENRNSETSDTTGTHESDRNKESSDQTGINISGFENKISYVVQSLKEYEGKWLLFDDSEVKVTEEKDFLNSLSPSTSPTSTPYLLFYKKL
In short: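 Deubiquitinase activity followed as kinetic rhodamine fluorescence release from 150 nM Ub-Rho. 1 nM USP1/UAF1 with compound, after 15 min room-temperature preincubation, in HEPES pH 7.8 buffer containing TCEP, EDTA, BSA and Tween-20.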

[10] = qHTS for Inhibitors of ATXN expression: Validation of Cytotoxic Assay (AID 588349)
In short: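 HEK293 cells treated with titrated compound for 72 hr at 37 degrees C; viability read as intracellular ATP by CellTiter Glo luminescence.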

[11] = qHTS for Inhibitors of ATXN expression: Validation (AID 588378); also: series mostly up to about 57 µM; nearly all actives have a fitted effect of over 75% in size
In short: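 Luciferase luminescence (Bright-Glo) from an ATXN2-FFLuc HEK293 line after 24 h compound exposure at 37 °C, preceded by a CellTiter-Fluor fluorescence viability read. Serial dilutions of a reference ATXN2 inhibitor and a luciferase inhibitor served as controls.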

[12] = Validation screen for small molecules that induce genotoxicity in human embryonic kidney (HEK293T) cells expressing luciferase-tagged ELG1 (AID 493106); also: potency is read from the fitted curve at half-maximal effect
In short: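 HEK293T cells expressing luciferase-tagged ELG1, 2,000 cells/well, exposed to compound 16 hr at 37 °C, 5% CO2. Luciferase read after ONE-Glo, 30 min at room temperature; increased signal indicates genetic stress.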

[13] = biological target: ATPase family AAA domain-containing protein 5 (Homo sapiens) (UniProt Q96QE3); test: Validation screen for small molecules that inhibit ELG1-dependent DNA repair in human embryonic kidney (HEK293T) cells expressing luciferase-tagged ELG1 (AID 493107); also: nearly all actives have a fitted effect of over 70% in size; also: potency is read from the fitted curve at half-maximal effect
ATPase family AAA domain-containing protein 5 (Homo sapiens), sequence (Q96QE3 whole entry, looked up, the tested form may be a part): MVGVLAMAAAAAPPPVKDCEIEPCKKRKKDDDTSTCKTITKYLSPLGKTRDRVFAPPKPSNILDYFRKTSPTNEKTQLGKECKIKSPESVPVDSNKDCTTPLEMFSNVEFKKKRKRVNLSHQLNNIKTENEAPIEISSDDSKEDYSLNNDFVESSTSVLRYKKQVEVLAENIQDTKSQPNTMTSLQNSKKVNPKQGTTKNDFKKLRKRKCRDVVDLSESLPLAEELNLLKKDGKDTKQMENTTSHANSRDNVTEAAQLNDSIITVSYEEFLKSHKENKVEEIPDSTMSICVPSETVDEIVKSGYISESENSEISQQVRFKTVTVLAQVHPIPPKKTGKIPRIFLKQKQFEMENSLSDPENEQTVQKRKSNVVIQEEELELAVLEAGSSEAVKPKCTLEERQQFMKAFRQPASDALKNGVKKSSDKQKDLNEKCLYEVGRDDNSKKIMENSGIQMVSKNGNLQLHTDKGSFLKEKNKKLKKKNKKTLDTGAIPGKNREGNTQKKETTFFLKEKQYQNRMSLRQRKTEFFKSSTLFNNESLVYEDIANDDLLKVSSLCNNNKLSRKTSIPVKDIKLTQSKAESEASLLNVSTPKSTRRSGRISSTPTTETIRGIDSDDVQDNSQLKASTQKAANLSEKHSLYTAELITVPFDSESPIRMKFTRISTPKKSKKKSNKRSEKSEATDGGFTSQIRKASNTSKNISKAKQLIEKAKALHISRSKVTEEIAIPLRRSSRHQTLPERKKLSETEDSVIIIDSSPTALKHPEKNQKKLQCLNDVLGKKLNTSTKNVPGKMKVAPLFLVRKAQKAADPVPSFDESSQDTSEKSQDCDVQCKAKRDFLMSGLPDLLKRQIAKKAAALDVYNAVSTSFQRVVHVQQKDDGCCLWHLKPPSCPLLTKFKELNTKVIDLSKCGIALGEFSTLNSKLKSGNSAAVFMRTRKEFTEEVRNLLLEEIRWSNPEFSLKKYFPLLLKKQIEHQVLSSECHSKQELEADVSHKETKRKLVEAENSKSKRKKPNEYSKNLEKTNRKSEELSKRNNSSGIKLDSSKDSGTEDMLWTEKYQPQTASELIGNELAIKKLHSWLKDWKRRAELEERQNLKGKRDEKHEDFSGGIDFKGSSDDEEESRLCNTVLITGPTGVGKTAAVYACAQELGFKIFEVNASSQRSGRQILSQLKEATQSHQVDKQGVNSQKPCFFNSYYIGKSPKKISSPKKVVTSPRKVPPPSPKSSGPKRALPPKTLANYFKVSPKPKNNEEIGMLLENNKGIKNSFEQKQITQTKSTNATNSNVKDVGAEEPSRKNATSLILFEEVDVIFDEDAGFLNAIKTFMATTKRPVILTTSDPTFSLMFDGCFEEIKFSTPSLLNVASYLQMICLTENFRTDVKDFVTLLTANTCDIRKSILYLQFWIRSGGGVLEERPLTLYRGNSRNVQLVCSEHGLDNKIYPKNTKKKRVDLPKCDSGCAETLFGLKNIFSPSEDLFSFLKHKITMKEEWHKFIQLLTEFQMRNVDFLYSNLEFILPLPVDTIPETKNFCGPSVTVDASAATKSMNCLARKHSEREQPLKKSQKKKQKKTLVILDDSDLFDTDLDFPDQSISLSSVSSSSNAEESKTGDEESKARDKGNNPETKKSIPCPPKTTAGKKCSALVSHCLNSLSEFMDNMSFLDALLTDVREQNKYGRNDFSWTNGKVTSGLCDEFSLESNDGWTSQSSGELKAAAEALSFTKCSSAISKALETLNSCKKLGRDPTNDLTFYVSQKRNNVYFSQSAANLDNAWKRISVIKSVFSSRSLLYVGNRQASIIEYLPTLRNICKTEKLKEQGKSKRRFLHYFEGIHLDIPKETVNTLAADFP
In short: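 HEK293T cells expressing luciferase-tagged ELG1, 2,000 per well, treated with 5-fluorouridine plus compound for 16 h at 37 C. ONE-Glo luminescence after 30 min at room temperature reports ELG1 reporter level.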

[14] = biological target: Thyrotropin-releasing hormone receptor (Homo sapiens) (UniProt P34981); test: qHTS for Small Molecule Agonists and Allosteric Enhancers of Human TRH Receptor: Validation Screen for Agonists (AID 493127;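 active = calcium activation more than 3 SD above the typical response in the agonist read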); conditions: TRH receptor agonist cell assay; at 2 µM; stronger effect = higher value
Thyrotropin-releasing hormone receptor (Homo sapiens), sequence (P34981 whole entry, looked up): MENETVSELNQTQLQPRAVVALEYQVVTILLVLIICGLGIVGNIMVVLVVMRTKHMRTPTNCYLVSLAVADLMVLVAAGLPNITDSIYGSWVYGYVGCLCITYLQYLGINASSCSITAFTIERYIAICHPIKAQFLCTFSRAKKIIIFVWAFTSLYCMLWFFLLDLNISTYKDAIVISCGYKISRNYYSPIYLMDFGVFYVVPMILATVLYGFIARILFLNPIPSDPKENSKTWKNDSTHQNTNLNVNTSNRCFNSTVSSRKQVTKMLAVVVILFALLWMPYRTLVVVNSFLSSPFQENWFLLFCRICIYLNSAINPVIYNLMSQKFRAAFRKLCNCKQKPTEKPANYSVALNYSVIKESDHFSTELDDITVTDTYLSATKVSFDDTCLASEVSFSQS
In short: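 TRHR cells loaded with fluo-8 calcium dye; FDSS kinetic fluorescence (Ex 480/Em 530) read at 1 s/cycle after 23 nL compound addition. Agonist-mode calcium response recorded before the 10 nM TRH (EC20) addition.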

[15] = biological target: Galactokinase (Homo sapiens) (UniProt P51570); test: qHTS Validation Assay for Inhibitors of Human Galactokinase (GALK) (AID 493189)
Galactokinase (Homo sapiens), sequence (P51570 whole entry, looked up): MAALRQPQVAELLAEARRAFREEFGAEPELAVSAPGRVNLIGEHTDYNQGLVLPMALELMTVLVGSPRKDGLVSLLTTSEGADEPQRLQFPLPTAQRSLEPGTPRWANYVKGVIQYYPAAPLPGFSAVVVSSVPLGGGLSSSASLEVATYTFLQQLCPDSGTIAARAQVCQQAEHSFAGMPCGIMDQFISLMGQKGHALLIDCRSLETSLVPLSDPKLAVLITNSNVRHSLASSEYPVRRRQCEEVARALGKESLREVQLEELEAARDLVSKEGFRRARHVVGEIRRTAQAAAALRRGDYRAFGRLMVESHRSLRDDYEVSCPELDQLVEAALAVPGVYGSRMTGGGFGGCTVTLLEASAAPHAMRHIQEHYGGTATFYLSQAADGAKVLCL
In short: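 Inhibition was measured as remaining ATP, detected by luciferase luminescence after a 1 h room-temperature reaction. Final conditions: 5 nM GALK, 100 uM galactose, 35 uM ATP, pH 8.0 HEPES buffer.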

[16] = Validation screen for small molecules that induce DNA re-replication in SW480 colon adenocarcinoma cells (AID 504364)
In short: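 SW480 cells (250/well) exposed 48 h at 37 C, 5% CO2, then Hoechst-stained 40 min. Nuclear DNA content imaged by fluorescence scanning (405 nm excitation, 500-530 nm emission); re-replication scored as increased nuclei with elevated intensity.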

Compound | Potency [1] | Potency [2] | Potency [3] | Potency [4] | viability change [4] [%] | outcome [5] | Potency [6] | Potency [7] | Potency [8] | Potency [9] | Potency [10] | Potency [11] | Potency [12] | Potency [13] | activation [14] | Potency [15] | Potency [16]
OC[C@H]1O[C@H](n2cnc3c(N[C@H]4CCC[C@@H]4O)ncnc32)[C@H](O)[C@@H]1O | inactive | inactive | inactive | inactive | 2.15 | inactive | inactive | inactive | inactive | inactive | inactive | inactive |  |  |  |  | 
C=CCNc1ncnc2ccc(Br)cc12 | inactive | inactive | inactive |  |  | inactive | inactive | inactive | inactive | inactive | inactive | inactive | inactive | 7300 nM (active) |  |  | 
COc1ccc(-c2cc3ncc(C)n3c(Nc3ncccc3C(N)=O)n2)cc1OC | inactive | inactive | inactive |  |  | inactive | inactive | inactive | inactive | inactive |  |  | inactive | 1030 nM (active) |  |  | 
c1ccc2c(c1)CCC[C@H]2Nc1nc2ccccc2[nH]1 | inactive | inactive | inactive | inactive | -8.96 | inactive | inactive | inactive | inactive | inactive | inactive | inactive |  |  |  |  | 
C=C1C[C@@]23CC[C@H]4[C@@](C)(CCC[C@@]4(C)C(=O)OC4OC(CO)C(O)C(O)C4O)[C@@H]2CC[C@]1(OC1OC(CO)C(O)C(O)C1OC1OC(CO)C(O)C(O)C1O)C3 (stereo partly specified) | inactive | inactive | inactive | inactive | -3.06 | inactive | inactive | inactive | inactive | inactive | inactive | inactive | inactive |  |  |  | 
CCCN(CCc1ccccc1)C1CCc2c(O)cccc2C1 (stereo unspecified) | inactive | inactive |  | inactive | -8.23 |  | inactive | inactive | inactive | inactive | inactive |  |  | inactive | 1.25% (inactive) | inactive | inactive
CN(C)CCCc1cc(C(=O)Nc2ccc(-c3ccncc3)cc2)ccc1O | inactive | inactive | inactive |  |  | inactive | inactive | inactive | inactive | inactive | inactive | inactive | inactive | inactive |  |  | 
OC1(c2ccc(Cl)cc2)CCN(Cc2c[nH]c3ccccc23)CC1 |  |  |  | inactive | -2.32 | inactive | inactive | inactive | inactive | inactive | inactive |  | inactive |  | 7.75% (inactive) | inactive | inactive
C[C@](Cc1ccc(O)c(O)c1)(NN)C(=O)O | inactive |  | inactive | inactive | -1.27 |  | inactive | inactive | inactive |  | inactive | inactive | inactive | inactive |  |  | 
CN1Cc2sccc2C(c2ccc(O)c(O)c2)C1 (stereo unspecified) |  | inactive | 355 nM (active) | inactive | 12.4 |  | inactive | inactive | inactive | inactive |  | inactive |  | inactive |  |  | 
CSc1nc(N)c2ncn([C@@H]3O[C@H](COP(=O)(O)OP(=O)(O)O)C(O)[C@H]3O)c2n1 (stereo partly specified) |  | 51.7 nM (active) |  | inactive | 0.858 | inactive |  |  | inactive | inactive | inactive | inactive |  | inactive |  |  | 
CCC1(O)CC2CN(CCc3c([nH]c4ccccc34)[C@@](C(=O)OC)(c3cc4c(cc3OC)N(C=O)C3[C@]45CCN4CC=C[C@@](CC)([C@@H](OC(C)=O)[C@]3(O)C(=O)OC)[C@H]45)C2)C1 (stereo partly specified) | inactive | inactive | inactive |  |  | inactive | inactive | inactive |  |  |  | inactive | 920 nM (active) |  | 0.188% (inactive) | inactive | 
